# Several values for one entry are separate records, joined by “and”; a condition that tells them apart may be missing. Equal entries are not always repeated. The campaign covered roughly 2,000 compounds. About 100 (5%) were called active. No stated cut-off is given here; in the data, active means z-score above about 2; inactive means the rest. What follows is part of a selection rich in actives, with near analogues and random picks from the rest.
# Assay: modulators of mitochondrial supercomplex assembly, cell-based, luminescence, Hoechst nuclei count (AID 1645838);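 further: control cybrid cells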;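 on z-score: higher means more mitochondrial supercomplex formation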
# Details: Cells, luminescence/Hoechst cell count ratio, supercomplex reporter; for z-score: stronger effect = higher value; for cell count: measured here: cell number, Hoechst nuclei count; for outcome: library stock 10 mM
# [1] = library stock concentration (final well concentration not given) 80 uM
# [2] = library stock concentration (final well concentration not given) 400 uM
# [3] = library stock concentration (final well concentration not given) 2 mM
# [4] = library stock concentration (final well concentration not given) 10 mM
# [5] = library stock concentration (final well concentration not given) 46 uM
# [6] = library stock concentration (final well concentration not given) 278 uM
# [7] = library stock concentration (final well concentration not given) 1.67 mM
smiles,measurement,setting,value
COC(=O)CCCCCC[C@@H]1[C@@H](CCC(O)C#Cc2ccccc2F)[C@H](O)C[C@@H]1O (some centres not stated),z-score,,-0.523 (inactive)
same,cell count,,5390
CCCCC[C@H](O)/C=C/[C@@H]1[C@H]2C[C@H](CCCCC(=O)O)O[C@H]2C[C@H]1O,z-score,,0.18 (inactive)
same,cell count,,5310
COc1cc(N2CCC(C(N)=O)CC2)ccc1Nc1nc(N)c(Cl)c(Nc2ccccc2S(=O)(=O)C(C)C)n1,z-score,[1],-0.397 (inactive)
same,z-score,[2],-0.357 (inactive)
same,z-score,[3],-0.497 (inactive)
same,z-score,[4],-0.438 (inactive)
same,cell count,[1],5060
same,cell count,[2],4660
same,cell count,[3],4640
same,cell count,[4],4760
C#Cc1cccc(Nc2ncnc3cc4c(cc23)OCCOCCOCCO4)c1,z-score,[1],-0.401 (inactive)
same,z-score,[2],-0.555 (inactive)
same,z-score,[3],-0.372 (inactive)
same,z-score,[4],-0.218 (inactive)
same,cell count,[1],5760
same,cell count,[2],5920
same,cell count,[3],5800
same,cell count,[4],5980
COc1cc2ncnc(Nc3cc(Br)c(O)c(Br)c3)c2cc1OC,z-score,[1],-0.757 (inactive)
same,z-score,[2],-0.502 (inactive)
same,z-score,[3],-0.971 (inactive)
same,z-score,[4],-0.687 (inactive)
same,cell count,[1],4740
same,cell count,[2],4630
same,cell count,[3],5420
same,cell count,[4],5090
C#Cc1cccc(Nc2ncnc3cc(OCCOC)c(OCCOC)cc23)c1,z-score,[1],0.334 (inactive)
same,z-score,[2],0.287 (inactive)
same,z-score,[3],-0.186 (inactive)
same,z-score,[4],2.02 (active)
same,cell count,[1],5220
same,cell count,[2],5400
same,cell count,[3],5470
same,cell count,[4],3820
C[C@H](N)C(=O)CCCCCC(=O)O,z-score,,-0.273 (inactive)
same,cell count,,5410
NCCCNCCCCN(CCCN)[N+]([O-])=NO,z-score,,1.09 (inactive)
same,cell count,,5110
COc1ccc2cc(CC(=O)O)ccc2c1,z-score,,-0.782 (inactive)
same,cell count,,5780
CCCCC[C@H](O)/C=C/[C@H]1CC[C@H](O)[C@@H]1CCCCCCC(=O)O,z-score,,-0.59 (inactive)
same,cell count,,5510
CN(C)C1CCN(C(=O)c2ccc(NC(=O)Nc3ccc(-c4nc(N5CCOCC5)nc(N5CCOCC5)n4)cc3)cc2)CC1,outcome,,inactive; censored for cell count
same,z-score,[1],-0.0957 (inactive)
same,z-score,[2],0.581 (inactive)
same,z-score,[3],2.23 (active)
same,cell count,[1],5680
same,cell count,[2],4160
same,cell count,[3],1900
CNC(=O)Nc1ccc(-c2nc(N3CC4CCC(C3)O4)c3cnn(C4CCC5(CC4)OCCO5)c3n2)cc1,outcome,,inactive; censored for cell count
same,z-score,[1],1.01 (inactive)
same,z-score,[2],1.56 (inactive)
same,z-score,[3],1.64 (inactive)
same,cell count,[1],2180
same,cell count,[2],1780
same,cell count,[3],1600
O=C(Nc1ccccc1)Nc1ccc(-c2ccc(C(=O)C3CCCC3C(=O)O)cc2)cc1 (configuration not stated),z-score,[1],-0.37 (inactive)
same,z-score,[2],-0.219 (inactive)
same,z-score,[3],-0.285 (inactive)
same,z-score,[4],-0.46 (inactive)
same,cell count,[1],5980
same,cell count,[2],5880
same,cell count,[3],6590
same,cell count,[4],5760
CC(C)CCC[C@@H](C)[C@H]1CC[C@H]2[C@@H]3CC(=O)[C@@]4(O)C[C@@H](O)CC[C@]4(C)[C@H]3CC[C@]12C,z-score,,0.076 (inactive)
same,cell count,,4620
CN(CC=CC#CC(C)(C)C)Cc1cccc2ccccc12,z-score,[5],-0.128 (inactive)
same,z-score,[6],-0.114 (inactive)
same,z-score,[7],-0.2 (inactive)
same,z-score,[4],-0.286 (inactive)
same,cell count,[5],4930
same,cell count,[6],4830
same,cell count,[7],5350
same,cell count,[4],5180
CCCCCCCCC#CCCCCCCCC(=O)c1nc2ncccc2o1,z-score,,-0.992 (inactive)
same,cell count,,5900
CCOC(=O)C(N)Cc1ccc(-c2cc(OC(c3ccc(Cl)cc3-n3ccc(C)n3)C(F)(F)F)nc(N)n2)cc1 (configuration not stated),z-score,[5],-0.503 (inactive)
same,z-score,[6],-0.649 (inactive)
same,z-score,[7],-0.638 (inactive)
same,z-score,[4],1.7 (inactive)
same,cell count,[5],6360
same,cell count,[6],6270
same,cell count,[7],6660
same,cell count,[4],2760
CCCCCCCCCCCCCCCCOC[C@H](COP(=O)([O-])OCC[N+](C)(C)C)OC(=O)NC,z-score,,-1.68 (inactive)
same,cell count,,5690
O=C(c1cc(Cc2n[nH]c(=O)c3ccccc23)ccc1F)N1CCN(C(=O)C2CC2)CC1,z-score,[1],-0.363 (inactive)
same,z-score,[2],-0.127 (inactive)
same,z-score,[3],0.0622 (inactive)
same,z-score,[4],2.51 (active)
same,cell count,[1],6190
same,cell count,[2],5590
same,cell count,[3],5940
same,cell count,[4],3720
Nc1ccccc1NC(=O)c1ccc(CNC(=O)OCc2cccnc2)cc1,z-score,,5.22 (active)
same,z-score,[5],-0.106 (inactive)
same,z-score,[6],-0.0587 (inactive)
same,z-score,[7],4.46 (active)
same,z-score,[4],13.5 (active)
same,cell count,,4300
same,cell count,[5],4680
same,cell count,[6],4820
same,cell count,[7],3240
same,cell count,[4],1730
O=C(NCc1cccnc1)c1ccc(CNS(=O)(=O)c2ccc(F)cc2)cc1,z-score,[1],-0.0415 (inactive)
same,z-score,[2],-0.565 (inactive)
same,z-score,[3],-0.611 (inactive)
same,z-score,[4],-0.531 (inactive)
same,cell count,[1],5120
same,cell count,[2],5290
same,cell count,[3],5220
same,cell count,[4],4960
CC(C)(C)c1ccc(S(=O)(=O)NCc2ccc(C(=O)Nc3cccnc3)cc2)cc1,z-score,[1],-0.216 (inactive)
same,z-score,[2],0.0762 (inactive)
same,z-score,[3],0.362 (inactive)
same,z-score,[4],0.0219 (inactive)
same,cell count,[1],6170
same,cell count,[2],5130
same,cell count,[3],2500
same,cell count,[4],1690
O=c1cc(-c2cccc3c2Sc2ccccc2S3)oc(N2CCOCC2)c1,z-score,[5],-0.163 (inactive)
same,z-score,[1],-0.486 (inactive)
same,z-score,[6],-0.0765 (inactive)
same,z-score,[2],-0.335 (inactive)
same,z-score,[7],-0.27 (inactive)
same,z-score,[3],-0.523 (inactive)
same,z-score,[4],0.302 (inactive) and 0.32 (inactive)
same,cell count,[5],6030
same,cell count,[1],4590
same,cell count,[6],5590
same,cell count,[2],4700
same,cell count,[7],5740
same,cell count,[3],4720
same,cell count,[4],3610 and 4370
CC1CN(CC(=O)Nc2ccc3c(c2)Cc2cccc(-c4cc(=O)cc(N5CCOCC5)o4)c2S3)CC(C)O1 (configuration not stated),z-score,[1],-0.376 (inactive)
same,z-score,[2],-0.656 (inactive)
same,z-score,[3],0.69 (inactive)
same,z-score,[4],4.45 (active)
same,cell count,[1],6150
same,cell count,[2],6090
same,cell count,[3],4680
same,cell count,[4],1840
CCCCCCCCCCCCCCCCCCCCCC(=O)NCCO,z-score,,0.434 (inactive)
same,cell count,,5500
O=C(O)CCC/C=C\C[C@H]1[C@@H](/C=C/[C@@H](O)CCc2ccccc2)[C@H](O)C[C@@H]1O,z-score,,-0.319 (inactive)
same,cell count,,5160
CCCCCC(=O)Nc1c(C)cc(Br)cc1C,z-score,[1],0.207 (inactive)
same,z-score,[2],0.413 (inactive)
same,z-score,[3],-0.729 (inactive)
same,z-score,[4],-0.28 (inactive)
same,cell count,[1],4910
same,cell count,[2],4850
same,cell count,[3],5330
same,cell count,[4],4660
O=C(CCCCc1ccccc1)C(F)(F)C(F)(F)F,z-score,,-0.184 (inactive)
same,cell count,,5310
CC(=O)N[C@@H](CSC/C=C(\C)CC/C=C(\C)CC/C=C(\C)CCC=C(C)C)C(=O)O,z-score,,1.41 (inactive)
same,cell count,,5420
NC(=O)c1cnc(NCCc2ccc(O)c(Cl)c2)nc1NCc1ccccc1,outcome,,inactive; censored for cell count
same,z-score,[5],-1.13 (inactive)
same,z-score,[6],-0.967 (inactive)
same,z-score,[7],6.17 (active)
same,cell count,[5],7430
same,cell count,[6],6770
same,cell count,[7],1590
CCC(CO)Nc1nc(NCc2ccccc2)c2ncn(C(C)C)c2n1 (configuration not stated),z-score,[1],-0.719 (inactive)
same,z-score,[2],-0.53 (inactive)
same,z-score,[3],-0.509 (inactive)
same,z-score,[4],0.143 (inactive)
same,cell count,[1],5300
same,cell count,[2],4780
same,cell count,[3],4590
same,cell count,[4],3210
Cn1cnc2c(NCc3ccccc3)nc(NCCO)nc21,z-score,,0.158 (inactive)
same,cell count,,4830
